Experiment [1] concerns the target Luciferin 4-monooxygenase (Photinus pyralis) (UniProt P08659). The experiment is described as follows: Biochemical firefly luciferase enzyme assay for NPC (AID 624030). Note: nearly all actives have a fitted effect of over 70% in size. Note: potency is the fitted concentration of half-maximal effect. In outline:
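Purified P. pyralis luciferase at 10 nM in 50 mM Tris Acetate (final), luminescence read within 5 minutes of enzyme addition to compounds. Activity normalised to PTC124 versus DMSO; concentration-response curves classed by r2, magnitude and activity.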

Experiment [2] can be described thus: S16 Schwann cell viability assay (CellTiter-Glo assay) (AID 624031). Note: nearly all actives have a fitted effect of over 70% in size. Note: potency is the fitted concentration of half-maximal effect. In outline: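 Luminescent ATP read-out (CellTiter-Glo) after 24 h compound exposure of native S16 rat Schwann cells at 37 °C. Signals were normalized between cell-free wells and DMSO-treated cells, set as 0% activity.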
A general note: ATP-based viability assays read luminescence as a measure of living cells.

Experiment [3] is described as follows: S16 Schwann cell PMP22 intronic element beta-lactamase assay (AID 624044; calls by dose curve; note: nearly all actives have a fitted effect of over 15% in size). An outline of the steps:
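Beta-lactamase reporter under a PMP22 intronic regulatory element in stable S16 rat Schwann cells; 24 h compound exposure. 460 nm blue signal normalized between DMSO (0%) and potassium clavulanate, with 535 nm FRET tracking viability; curves classed by r2 and response.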

The target of experiment [4] is Glutaminase kidney isoform, mitochondrial (Homo sapiens) (UniProt O94925). The experiment is described as follows: qHTS for Inhibitors of Glutaminase (GLS): LOPAC Validation (AID 624146).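 Note: glutamate product detected by oxidase and peroxidase coupled Amplex red fluorescence gain; series mostly up to about 46 µM; nearly all actives have a fitted effect of over 60% in size.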 In outline:
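hKGA; 45 mM KH2PO4 pH 8.2 + 0.02% Tween-20; cpd via pin tool; 1 mM Gln soln; GluOx/HRP/Amplex Red; RT 30 min; fluor. t0 & final.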

Experiment [5] concerns the target Glucagon-like peptide 1 receptor (Homo sapiens) (UniProt P43220). Kind of experiment: qHTS of GLP-1 Receptor Agonists: LOPAC Validation (AID 624148).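 Note: higher luminescence signal means agonism.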 In outline: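 HEK293 cells stably co-expressing GLP-1R and a cAMP-responsive luciferase reporter, plated 12 hours before compound, then incubated 4-6 hr at 37 deg C. Luminescence read 12 min after detection reagent.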
In general terms: In qHTS, concentration-response curves come from the screen itself.

Experiment [6] can be described thus: qHTS of Nrf2 Activators: LOPAC Validation (AID 624149). In outline:
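Following overnight seeding in 5% FBS OPTI-MEM, AREc32_Fluc cells receive compounds for a 24 hr incubation at 37 deg C with 5% CO2. Steady-Glo is added, and after 30 min at RT luminescence is recorded.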

A short description of experiment [7]: HTS Assay for Allosteric Antagonists of the Human D2 Dopamine Receptor: Hit Validation in HTRF (AID 624455).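 Note: stable D1 dopamine receptor cell line scored for blocking the D1 response.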 An outline of the steps: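 Validation of hits used D1 receptor stably expressed in cells with HTRF detection of response inhibition; origin screen measured calcium flux following EC80 dopamine in a force-coupled, inducible Hek293 Trex D2 cell line.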

The target of experiment [8] is Tumor susceptibility gene 101 protein (Homo sapiens) (UniProt Q99816). Kind of experiment: qHTS Assay for Iinhibitors of HIV-1 Budding by Blocking the Interaction of PTAP/TSG101: Hit Validation (AID 651600). Note: nearly all actives have a fitted effect of over 70% in size. In outline:
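Displacement of a FITC-labeled PTAP-motif peptide (50 nM) from the Tsg101 binding domain (10 uM) was monitored by fluorescence polarization after a 20 min room-temperature incubation.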

Experiment [9] can be described thus: qHTS assay for small molecule agonists of the antioxidant response element (ARE) signaling pathway (AID 651741; active = well fitted activation curve with a large enough effect in the signal ratio; the % refers to the signal ratio). An outline of the steps: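 HepG2 ARE-bla reporter cells, 2,000/well; 5 h settle at 37 C/5% CO2; compound pin transfer (23 nL, DMSO); 16 h at 37 C; LiveBLAzer B/G FRET substrate, 2 h RT; fluorescence intensity read.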
Experiment [10] in a line: qHTS assay for small molecule activators of the p53 signaling pathway (AID 651743; active = well fitted activation curve with a large enough effect in the signal ratio, not every such curve was filed as active; the % refers to the signal ratio; note: series mostly up to about 92 µM). Conditions: HCT-116 p53RE-bla, beta-lactamase FRET ratio, 16 h; hits give high values. An outline of the steps: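 Reporter: beta-lactamase driven by p53 response elements, stably integrated in HCT-116 cells. Cells seeded at 4,000/well, 5 h preincubation, compound (DMSO) 16 h at 37 C; B/G FRET substrate 2 h RT; fluorescence intensity read.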

The nature of experiment [11]: qHTS assay for small molecule activators of the nuclear factor-kappa B (NF-kB) signaling pathway (AID 651749; active = well fitted activation curve with a large enough effect in the signal ratio; the % refers to the signal ratio; note: series mostly up to about 77 µM). Conditions: NF-kB-bla ME-180 cells, beta-lactamase FRET ratio, 16 h; hits give high values. An outline of the steps:
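NF-kB-bla ME-180 cells, 2,000/well; 23 nL compound or DMSO pinned; 16 hr, 37C/5% CO2; beta-lactamase FRET read-out.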

Experiment [12] has as its target Peroxisome proliferator-activated receptor alpha (Homo sapiens) (UniProt Q07869). Kind of experiment: qHTS assay for small molecule agonists of the peroxisome proliferator-activated receptor alpha (PPARalpha) signaling pathway (AID 651778). Note: potency is the fitted concentration of half-maximal effect. Conditions: PathHunter PPARalpha complementation, chemiluminescence, 6 h; max response: hits give high values. In outline: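 Enzyme-fragment complementation assay in which ligand-bound PPARalpha translocates and forms an active enzyme that generates chemiluminescence. Cells were plated overnight, exposed to compound for 6 hr at 37 C, and then given detection reagent for 60 min at room temperature.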

Experiment [13] in a line: S16 Schwann cell PMP22 intronic element firefly luciferase assay (AID 624032). Note: potency is the fitted concentration of half-maximal effect; nearly all actives have a fitted effect of over 30% in size. An outline of the steps:
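Rat S16 Schwann cells stably carrying firefly luciferase driven by a PMP22 intronic element, in 10% FBS, treated 24 h at 37 C. ONE-Glo luminescence normalized to PTC124 control and DMSO (0%); curves classed by r2, magnitude and activity.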

A number with no mark means an inactive call. Records with an inconclusive call do not appear. A call without a number means that no potency is given here. Active and inactive are the calls of the source. Unless noted, calls come from the whole dose curve; as a rule, active = well fitted curve in the direction sought with a large enough effect; inconclusive = small, poorly fitted or top-dose-only effect, or another doubt; inactive = no such curve, though single readings can be large; an effect the other way counts as inactive or inconclusive. Where a SMILES comes first, the peptide text is derived from it. Bridges are numbered along the chain shown (N, C = ends). [ ]: non-standard residue; d: D form. Orn = NCCC[C@H](N)C(=O)O; Mpa = O=C(O)CCS

Chain of Luciferin 4-monooxygenase (Photinus pyralis) (P08659 whole entry, looked up): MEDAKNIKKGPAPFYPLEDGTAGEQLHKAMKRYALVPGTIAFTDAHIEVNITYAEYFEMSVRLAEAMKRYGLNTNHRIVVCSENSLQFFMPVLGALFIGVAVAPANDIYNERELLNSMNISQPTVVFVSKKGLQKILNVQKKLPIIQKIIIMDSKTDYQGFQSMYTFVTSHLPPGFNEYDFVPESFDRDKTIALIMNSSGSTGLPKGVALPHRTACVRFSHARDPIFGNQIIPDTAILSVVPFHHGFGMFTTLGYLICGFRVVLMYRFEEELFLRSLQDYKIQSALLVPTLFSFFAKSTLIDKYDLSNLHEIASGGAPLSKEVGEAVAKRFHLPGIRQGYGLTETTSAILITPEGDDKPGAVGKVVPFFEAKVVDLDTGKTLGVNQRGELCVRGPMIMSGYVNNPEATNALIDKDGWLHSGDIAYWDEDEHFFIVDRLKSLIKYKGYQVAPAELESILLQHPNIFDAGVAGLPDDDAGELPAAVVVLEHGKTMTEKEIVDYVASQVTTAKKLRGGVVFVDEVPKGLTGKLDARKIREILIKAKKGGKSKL
Chain of Glucagon-like peptide 1 receptor (Homo sapiens) (P43220 whole entry, looked up): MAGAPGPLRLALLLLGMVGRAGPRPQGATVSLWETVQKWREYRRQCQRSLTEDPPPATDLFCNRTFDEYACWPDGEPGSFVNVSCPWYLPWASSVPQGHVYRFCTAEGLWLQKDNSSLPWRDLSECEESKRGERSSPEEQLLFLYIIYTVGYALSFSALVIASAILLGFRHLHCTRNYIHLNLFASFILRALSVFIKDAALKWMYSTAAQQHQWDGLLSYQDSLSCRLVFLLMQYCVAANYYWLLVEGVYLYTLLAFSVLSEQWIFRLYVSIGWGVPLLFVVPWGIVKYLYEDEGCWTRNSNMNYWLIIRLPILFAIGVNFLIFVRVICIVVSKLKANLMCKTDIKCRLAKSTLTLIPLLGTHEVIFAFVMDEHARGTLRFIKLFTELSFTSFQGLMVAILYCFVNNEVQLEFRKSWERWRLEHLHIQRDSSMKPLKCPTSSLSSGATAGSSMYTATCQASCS
Chain of Glutaminase kidney isoform, mitochondrial (Homo sapiens) (O94925 whole entry, looked up, canonical isoform): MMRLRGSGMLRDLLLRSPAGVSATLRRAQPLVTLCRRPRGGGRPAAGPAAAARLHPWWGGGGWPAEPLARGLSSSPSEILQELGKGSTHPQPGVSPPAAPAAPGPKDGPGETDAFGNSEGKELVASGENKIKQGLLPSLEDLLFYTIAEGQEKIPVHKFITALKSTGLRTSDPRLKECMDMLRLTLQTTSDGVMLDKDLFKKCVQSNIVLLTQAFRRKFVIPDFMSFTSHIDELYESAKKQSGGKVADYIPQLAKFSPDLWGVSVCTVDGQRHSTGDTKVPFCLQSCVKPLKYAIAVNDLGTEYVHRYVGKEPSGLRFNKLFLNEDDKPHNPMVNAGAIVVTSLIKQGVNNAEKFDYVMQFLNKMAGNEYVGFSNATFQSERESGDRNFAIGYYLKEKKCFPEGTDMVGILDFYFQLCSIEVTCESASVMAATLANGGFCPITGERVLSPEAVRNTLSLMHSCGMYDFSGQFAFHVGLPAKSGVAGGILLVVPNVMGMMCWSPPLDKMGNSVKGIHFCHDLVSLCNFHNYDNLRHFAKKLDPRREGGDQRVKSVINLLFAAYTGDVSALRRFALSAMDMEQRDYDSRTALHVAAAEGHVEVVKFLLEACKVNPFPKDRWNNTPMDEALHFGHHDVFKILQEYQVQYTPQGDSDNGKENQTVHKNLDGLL
Chain of Peroxisome proliferator-activated receptor alpha (Homo sapiens) (Q07869 whole entry, looked up, the tested form may be a part): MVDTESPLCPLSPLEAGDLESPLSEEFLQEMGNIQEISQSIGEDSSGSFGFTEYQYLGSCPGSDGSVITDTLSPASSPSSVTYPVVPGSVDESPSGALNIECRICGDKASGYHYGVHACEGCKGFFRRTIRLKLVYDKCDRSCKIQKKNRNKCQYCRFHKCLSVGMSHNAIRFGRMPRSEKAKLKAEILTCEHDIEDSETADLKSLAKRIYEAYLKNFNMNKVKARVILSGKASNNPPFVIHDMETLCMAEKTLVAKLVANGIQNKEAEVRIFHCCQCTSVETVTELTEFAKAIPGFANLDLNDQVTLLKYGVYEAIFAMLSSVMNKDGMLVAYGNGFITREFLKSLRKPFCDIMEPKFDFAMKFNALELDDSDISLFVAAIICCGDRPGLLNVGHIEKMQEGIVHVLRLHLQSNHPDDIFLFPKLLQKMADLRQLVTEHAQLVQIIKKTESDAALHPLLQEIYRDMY
Chain of Tumor susceptibility gene 101 protein (Homo sapiens) (Q99816 whole entry, looked up, the tested form may be a part): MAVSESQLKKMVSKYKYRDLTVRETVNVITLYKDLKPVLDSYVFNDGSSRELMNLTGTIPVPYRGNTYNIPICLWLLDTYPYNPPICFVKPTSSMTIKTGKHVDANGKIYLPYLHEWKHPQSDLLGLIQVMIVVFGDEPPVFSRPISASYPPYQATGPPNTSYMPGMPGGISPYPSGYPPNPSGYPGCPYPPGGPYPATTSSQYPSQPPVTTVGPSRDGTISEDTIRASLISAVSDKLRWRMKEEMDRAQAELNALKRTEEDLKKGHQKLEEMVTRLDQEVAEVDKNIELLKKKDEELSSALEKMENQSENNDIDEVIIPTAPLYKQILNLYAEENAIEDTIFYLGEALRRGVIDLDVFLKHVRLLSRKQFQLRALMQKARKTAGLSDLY

Regarding `NCCCC[C@H](NC(=O)[C@@H]1CCCN1C(=O)[C@@H]1CSSC[C@H](NC(=O)CNC(=O)CNC(=O)CN)C(=O)N[C@@H](Cc2ccc(O)cc2)C(=O)N[C@@H](Cc2ccccc2)C(=O)N[C@@H](CCC(N)=O)C(=O)N[C@@H](CC(N)=O)C(=O)N1)C(=O)NCC(N)=O` (H-GGGCYFQNCPKG-NH2; disulfide 4-9), the Potency entry in [1] was “inactive”. As for `O=P(O)(O)OC(CO)CO`, the Potency result in [1] is “inactive”. Take `CN[C@H]1CC[C@@H](c2ccc(Cl)c(Cl)c2)c2ccccc21`: the Potency result in experiment [1] is “inactive”. Further, in experiment [2], the Potency was 28.7 µM (active). Also, the compound was called inactive in experiment [3], in experiment [4], in [5], in experiment [6] and in [7]. On to `CCOc1ccc(C[C@H]2NC(=O)CCSSC[C@@H](C(=O)N3CCC[C@H]3C(=O)N[C@@H](CCCN)C(=O)NCC(N)=O)NC(=O)[C@H](CC(N)=O)NC(=O)[C@H]([C@@H](C)O)NC(=O)[C@H]([C@@H](C)CC)NC2=O)cc1` ([Mpa][dY](Et)ITNCP[Orn]G-NH2; disulfide 1-6), for which, in experiment [1], the Potency entry was “inactive”. `CC[C@H](C)/C=C(C)/C=C/C1=CC2=CC(=O)[C@]3(C)OC(=O)[C@@H](C(C)=O)[C@@H]3C2=CO1`: the result in experiment [8] was inactive.

In the case of `CCCCCCCC/C=C\CCCCCCCC(=O)OC[C@@H](O)[C@H]1OC[C@H](O)[C@H]1O`, the Potency entry in experiment [1] and in experiment [9] was “inactive” each time. Also, the activation in experiment [10] is 1.59%; in experiment [11], 0.379%. The Potency in experiment [12] was 39.8 µM (active). Take `CCC(=O)O`: the Potency entry in experiment [1] is “inactive”.

In the case of `c1ccc2c(CCC3CCNCC3)c[nH]c2c1`, in experiment [1], the Potency entry was “inactive”. As for `CCOC(=O)Cc1cccc(-c2cc(CCCCCCc3ccc(O[C@H]4O[C@H](COC(C)=O)[C@@H](OC(C)=O)[C@H](OC(C)=O)[C@@H]4OC(C)=O)c(-c4cccc(CC(=O)OCC)c4)c3)ccc2O[C@H]2O[C@H](COC(C)=O)[C@@H](OC(C)=O)[C@H](OC(C)=O)[C@@H]2OC(C)=O)c1`, in experiment [1], the Potency result was “inactive”. The same measure, in the same setting: the entry for `O=P(O)(O)OC(Cn1cncn1)(Cn1cncn1)c1ccc(F)cc1F` is “inactive”; for `CC(CC(c1ccccc1)c1ccccc1)NC(C)(C)C` (configuration not stated) it is “inactive”; for `CN(C(=O)CO)c1c(I)c(C(=O)NCC(O)CO)c(I)c(C(=O)NCC(O)CO)c1I` (configuration not stated) it is “inactive”. With `C=CCNC1=C2C[C@@H](C)C[C@H](OC)[C@H](O)[C@@H](C)/C=C(\C)[C@H](OC(N)=O)[C@@H](OC)/C=C\C=C(/C)C(=O)NC(=CC1=O)C2=O`, the Potency entry in experiment [1] is “inactive”. Moreover, the Potency in experiment [2] was 16.1 µM (active); in [13], 0.0721 µM (active). Moreover, the compound was classed as inactive in experiment [3]. For the compound `O=C(O)c1cc2ccccc2c(Cc2c(O)c(C(=O)O)cc3ccccc23)c1O`, in [1], the Potency was 14.4 µM (active). Same read-out and setting: the entry for `CN[C@@H]1CCc2[nH]c3ccc(C(N)=O)cc3c2C1` is “inactive”. The same measure, in the same setting: the entry for `CS(=O)(=O)OCCCNCCCOS(C)(=O)=O` is “inactive”. On the same count and under the same terms, under `O=S(O)CO` stands “inactive”. Regarding `COC1C(OC(=O)/C=C/C=C/C=C/C=C/C(=O)O)CCC2(CO2)C1C1(C)OC1CC=C(C)C` (configuration not stated), the Potency result in [1] and in [2] was “inactive” throughout.

Source of the values: PubChem BioAssay (NCATS).
